Binding signal data for two sequences are collected here from PMC7862700, “An all-to-all approach to the identification of sequence-specific readers for epigenetic DNA modifications on cytosine”.

What all share (assay): DAPPL (digital affinity profiling via proximity ligation, sequencing); 10 mM Tris-HCl pH 7.5, 50 mM NaCl, 1 mM DTT, 4% glycerol, room temperature, 30 min; GST-TFs on glutathione beads, 16-mer random dsDNA library, 0.1% formaldehyde crosslink after washing; high values mean tight binding
Conditions in all cases: protein: recombinant; tags: N-terminal GST; dsDNA, one strand shown

The target in one assay is T1, FLI1 (Homo sapiens, UniProt Q01543 1-452).
T1 sequence: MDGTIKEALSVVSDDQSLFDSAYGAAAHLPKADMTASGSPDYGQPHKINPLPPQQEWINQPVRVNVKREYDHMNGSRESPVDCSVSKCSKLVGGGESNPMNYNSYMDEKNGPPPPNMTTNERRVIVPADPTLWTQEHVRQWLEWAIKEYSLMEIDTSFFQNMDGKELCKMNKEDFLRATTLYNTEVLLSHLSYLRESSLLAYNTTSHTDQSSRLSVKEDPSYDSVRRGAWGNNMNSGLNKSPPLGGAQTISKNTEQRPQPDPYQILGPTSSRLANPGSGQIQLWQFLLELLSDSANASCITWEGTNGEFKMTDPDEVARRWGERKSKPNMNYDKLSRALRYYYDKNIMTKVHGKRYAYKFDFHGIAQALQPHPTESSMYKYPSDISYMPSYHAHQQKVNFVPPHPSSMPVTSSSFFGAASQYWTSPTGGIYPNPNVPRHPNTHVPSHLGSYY
Put shortly:
(§1)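 Each value of binding signal is a hexamer's read frequency for a factor divided by the same hexamer's frequency in the tag-only sample. Barcoded, bead-captured GST fusions of human transcription factors made in yeast were pooled with that sample and incubated with 200 nmole of a random double-stranded 16-mer DNA library in Tris/NaCl/DTT/glycerol buffer at room temperature for 30 min. Washing, 0.1% formaldehyde crosslinking, proximity ligation, PCR and Illumina NextSeq500 sequencing followed.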

The target of another assay is T2, ELK1 (Homo sapiens, UniProt P19419 1-428).
T2 sequence: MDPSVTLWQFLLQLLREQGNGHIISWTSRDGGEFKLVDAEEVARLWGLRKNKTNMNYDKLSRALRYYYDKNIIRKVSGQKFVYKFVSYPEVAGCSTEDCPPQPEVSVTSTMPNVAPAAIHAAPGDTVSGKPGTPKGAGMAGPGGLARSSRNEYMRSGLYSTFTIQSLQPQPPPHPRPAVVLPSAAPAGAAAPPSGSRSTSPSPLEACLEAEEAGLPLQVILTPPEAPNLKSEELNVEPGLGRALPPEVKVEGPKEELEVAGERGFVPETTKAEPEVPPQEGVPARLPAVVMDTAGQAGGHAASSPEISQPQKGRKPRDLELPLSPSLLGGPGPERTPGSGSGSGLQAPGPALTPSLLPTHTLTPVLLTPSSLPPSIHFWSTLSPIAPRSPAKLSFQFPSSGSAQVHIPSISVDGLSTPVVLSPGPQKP
The method in brief:
as §1

Another assay concerns the target T3, GABPA (Homo sapiens, UniProt Q06546 1-454).
T3 sequence: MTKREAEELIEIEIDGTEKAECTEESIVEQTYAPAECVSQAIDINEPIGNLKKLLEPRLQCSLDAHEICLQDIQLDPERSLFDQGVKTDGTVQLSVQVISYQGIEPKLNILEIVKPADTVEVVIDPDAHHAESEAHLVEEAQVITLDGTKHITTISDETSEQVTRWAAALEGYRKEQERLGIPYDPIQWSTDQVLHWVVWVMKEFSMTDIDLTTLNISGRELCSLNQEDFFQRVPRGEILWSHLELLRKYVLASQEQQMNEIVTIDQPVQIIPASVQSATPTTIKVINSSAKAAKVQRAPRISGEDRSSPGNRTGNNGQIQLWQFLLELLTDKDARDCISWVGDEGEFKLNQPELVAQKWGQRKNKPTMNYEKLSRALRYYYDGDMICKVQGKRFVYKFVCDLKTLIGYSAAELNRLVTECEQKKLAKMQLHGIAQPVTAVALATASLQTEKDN
Put shortly: as §1

The next assay addresses T4, ERG (Homo sapiens, UniProt P11308 1-479).
T4 sequence: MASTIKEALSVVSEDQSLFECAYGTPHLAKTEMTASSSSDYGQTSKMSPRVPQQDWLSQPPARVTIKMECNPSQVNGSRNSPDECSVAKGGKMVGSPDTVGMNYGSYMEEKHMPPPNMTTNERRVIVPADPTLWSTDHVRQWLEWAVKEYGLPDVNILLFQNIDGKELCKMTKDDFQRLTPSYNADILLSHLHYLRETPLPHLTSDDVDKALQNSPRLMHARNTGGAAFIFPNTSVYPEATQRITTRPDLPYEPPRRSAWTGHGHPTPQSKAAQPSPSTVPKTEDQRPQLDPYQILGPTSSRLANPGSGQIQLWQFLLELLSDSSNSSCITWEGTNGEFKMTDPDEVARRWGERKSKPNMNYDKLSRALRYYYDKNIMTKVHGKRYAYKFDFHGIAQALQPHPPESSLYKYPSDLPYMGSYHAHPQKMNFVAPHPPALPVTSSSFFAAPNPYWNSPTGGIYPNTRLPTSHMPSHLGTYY
Put shortly:
as §1

For the next assay, the target named is ELF1 (Homo sapiens, UniProt P32519 1-619). The method in brief:
as §1

The target of another assay is T5, EHF (Homo sapiens, UniProt Q9NZC4 1-300).
T5 sequence: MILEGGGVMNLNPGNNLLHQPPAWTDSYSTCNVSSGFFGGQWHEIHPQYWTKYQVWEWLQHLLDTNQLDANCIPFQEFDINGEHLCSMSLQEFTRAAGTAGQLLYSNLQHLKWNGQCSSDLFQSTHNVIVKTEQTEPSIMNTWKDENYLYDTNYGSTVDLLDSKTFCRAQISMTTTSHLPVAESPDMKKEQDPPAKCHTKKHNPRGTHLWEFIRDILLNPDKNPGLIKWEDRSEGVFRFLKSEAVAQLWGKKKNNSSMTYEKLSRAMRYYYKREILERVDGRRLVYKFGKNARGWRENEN
Put shortly:
as §1

In a further assay the target is SPI1 (Homo sapiens, UniProt P17947 1-270). Put shortly:
as §1

The next assay concerns the target SPIB (Homo sapiens, UniProt Q01892 1-262). The method in brief:
as §1

For a further assay, the target named is T6, ELK3 (Homo sapiens, UniProt P41970 1-407).
T6 sequence: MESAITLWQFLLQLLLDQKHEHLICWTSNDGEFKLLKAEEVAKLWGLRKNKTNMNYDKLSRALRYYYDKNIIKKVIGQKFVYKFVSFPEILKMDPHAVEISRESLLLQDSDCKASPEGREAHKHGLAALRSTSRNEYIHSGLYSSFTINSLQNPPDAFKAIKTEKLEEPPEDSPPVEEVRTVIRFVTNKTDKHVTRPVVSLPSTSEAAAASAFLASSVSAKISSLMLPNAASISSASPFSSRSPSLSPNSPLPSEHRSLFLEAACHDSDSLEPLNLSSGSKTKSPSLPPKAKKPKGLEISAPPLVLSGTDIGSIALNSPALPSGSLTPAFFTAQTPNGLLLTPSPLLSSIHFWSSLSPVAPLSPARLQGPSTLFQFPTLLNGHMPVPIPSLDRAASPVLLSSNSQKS
The method in brief: as §1

The target of another assay is T7, FEV (Homo sapiens, UniProt Q99581 1-238).
T7 sequence: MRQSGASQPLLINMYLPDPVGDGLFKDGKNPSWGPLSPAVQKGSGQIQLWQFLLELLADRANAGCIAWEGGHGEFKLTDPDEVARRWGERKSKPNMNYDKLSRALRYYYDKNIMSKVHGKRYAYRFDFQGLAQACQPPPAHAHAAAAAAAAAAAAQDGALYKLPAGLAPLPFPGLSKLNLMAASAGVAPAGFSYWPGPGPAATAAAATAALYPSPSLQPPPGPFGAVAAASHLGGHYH
The method in brief: as §1

The next assay concerns the target ETV5 (Homo sapiens, UniProt P41161 1-510). Put shortly:
as §1

Another assay addresses T8, SPIC (Homo sapiens, UniProt Q8N5J4 1-248).
T8 sequence: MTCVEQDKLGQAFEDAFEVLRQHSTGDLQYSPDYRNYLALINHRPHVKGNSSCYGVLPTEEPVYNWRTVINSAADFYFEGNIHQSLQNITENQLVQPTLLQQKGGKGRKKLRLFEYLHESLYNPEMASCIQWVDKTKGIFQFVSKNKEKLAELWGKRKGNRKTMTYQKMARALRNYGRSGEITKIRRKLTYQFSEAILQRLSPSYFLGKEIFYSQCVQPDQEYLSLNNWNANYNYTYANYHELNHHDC
Put shortly: as §1

The next assay deals with ELF4 (Homo sapiens, UniProt Q99607 1-663). The method in brief: as §1
For a further assay, the target named is T9, ELK4 (Homo sapiens, UniProt P28324-2 1-405).
T9 sequence: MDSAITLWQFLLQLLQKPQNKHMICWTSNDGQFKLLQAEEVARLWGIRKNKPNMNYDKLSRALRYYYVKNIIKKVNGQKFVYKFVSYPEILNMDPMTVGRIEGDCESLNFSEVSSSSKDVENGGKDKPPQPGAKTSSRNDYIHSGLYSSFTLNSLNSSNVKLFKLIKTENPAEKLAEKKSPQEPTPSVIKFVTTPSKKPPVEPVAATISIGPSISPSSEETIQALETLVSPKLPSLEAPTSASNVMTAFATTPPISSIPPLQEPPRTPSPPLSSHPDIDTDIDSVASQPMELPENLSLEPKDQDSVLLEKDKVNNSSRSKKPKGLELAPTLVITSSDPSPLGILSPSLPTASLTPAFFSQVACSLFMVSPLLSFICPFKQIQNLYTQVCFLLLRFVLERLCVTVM
The method in brief:
as §1

The next assay addresses T10, ETV2 (Homo sapiens, UniProt O00321 1-342).
T10 sequence: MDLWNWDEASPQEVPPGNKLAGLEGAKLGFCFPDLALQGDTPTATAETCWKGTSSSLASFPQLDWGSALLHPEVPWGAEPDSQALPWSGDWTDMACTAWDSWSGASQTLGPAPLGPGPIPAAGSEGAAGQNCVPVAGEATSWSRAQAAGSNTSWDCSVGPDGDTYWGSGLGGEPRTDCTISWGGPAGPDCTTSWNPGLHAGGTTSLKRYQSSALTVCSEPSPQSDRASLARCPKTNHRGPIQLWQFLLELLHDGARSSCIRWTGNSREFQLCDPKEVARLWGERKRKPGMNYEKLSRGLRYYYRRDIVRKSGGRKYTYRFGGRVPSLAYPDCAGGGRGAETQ
Put shortly: as §1

The next assay concerns the target T11, ELF3 (Homo sapiens, UniProt P78545 1-371).
T11 sequence: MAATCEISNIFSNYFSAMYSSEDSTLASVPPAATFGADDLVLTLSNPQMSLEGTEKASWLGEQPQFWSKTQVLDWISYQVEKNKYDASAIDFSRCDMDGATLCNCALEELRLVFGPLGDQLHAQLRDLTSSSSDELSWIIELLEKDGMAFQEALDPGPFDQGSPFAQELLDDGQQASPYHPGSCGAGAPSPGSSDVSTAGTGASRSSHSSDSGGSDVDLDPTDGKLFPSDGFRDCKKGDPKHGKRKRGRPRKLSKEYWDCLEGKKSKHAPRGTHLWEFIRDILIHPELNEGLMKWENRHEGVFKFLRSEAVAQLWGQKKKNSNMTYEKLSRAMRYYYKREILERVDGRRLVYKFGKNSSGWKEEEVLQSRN
The method in brief: as §1

For the next assay, the target named is ETV1 (Homo sapiens, UniProt P50549 1-477). The method in brief: as §1
Sequence of ETV1 (P50549 whole entry): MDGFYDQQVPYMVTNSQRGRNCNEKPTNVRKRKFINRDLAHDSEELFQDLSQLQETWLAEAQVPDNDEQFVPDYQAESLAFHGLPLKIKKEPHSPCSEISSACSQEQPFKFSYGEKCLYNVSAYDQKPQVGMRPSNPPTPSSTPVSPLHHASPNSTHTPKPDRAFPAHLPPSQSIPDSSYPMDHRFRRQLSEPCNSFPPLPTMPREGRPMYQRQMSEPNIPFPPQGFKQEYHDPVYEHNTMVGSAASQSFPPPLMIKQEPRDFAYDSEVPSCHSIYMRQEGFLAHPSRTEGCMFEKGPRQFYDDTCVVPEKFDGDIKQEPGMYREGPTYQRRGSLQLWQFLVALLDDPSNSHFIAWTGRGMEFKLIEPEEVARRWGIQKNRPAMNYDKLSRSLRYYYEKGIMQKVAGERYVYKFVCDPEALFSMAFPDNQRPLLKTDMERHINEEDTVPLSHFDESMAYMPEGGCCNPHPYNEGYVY

Sequence of SPIB (Q01892 whole entry): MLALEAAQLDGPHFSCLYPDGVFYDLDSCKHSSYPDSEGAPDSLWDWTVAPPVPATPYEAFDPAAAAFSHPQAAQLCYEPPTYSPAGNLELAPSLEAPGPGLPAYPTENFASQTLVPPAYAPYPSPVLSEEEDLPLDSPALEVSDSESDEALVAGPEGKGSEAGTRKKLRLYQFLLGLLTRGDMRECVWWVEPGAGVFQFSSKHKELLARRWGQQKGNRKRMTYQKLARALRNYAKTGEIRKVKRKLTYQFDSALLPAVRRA
Sequence of ETV5 (P41161 whole entry): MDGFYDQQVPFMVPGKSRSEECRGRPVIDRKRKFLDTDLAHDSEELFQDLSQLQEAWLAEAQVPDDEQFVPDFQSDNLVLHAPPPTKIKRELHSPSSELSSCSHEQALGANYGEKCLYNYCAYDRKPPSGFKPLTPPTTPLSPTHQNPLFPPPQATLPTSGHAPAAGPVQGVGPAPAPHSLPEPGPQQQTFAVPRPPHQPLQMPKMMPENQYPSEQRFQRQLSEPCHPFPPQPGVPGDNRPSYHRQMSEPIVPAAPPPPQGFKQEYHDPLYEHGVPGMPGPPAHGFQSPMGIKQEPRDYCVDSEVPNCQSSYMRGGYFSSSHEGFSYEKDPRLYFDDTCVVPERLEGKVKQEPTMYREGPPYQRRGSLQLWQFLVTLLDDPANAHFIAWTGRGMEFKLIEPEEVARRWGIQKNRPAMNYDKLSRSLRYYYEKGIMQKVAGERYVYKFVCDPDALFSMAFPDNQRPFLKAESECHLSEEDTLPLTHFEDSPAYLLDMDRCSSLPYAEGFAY
Sequence of ELF4 (Q99607 whole entry): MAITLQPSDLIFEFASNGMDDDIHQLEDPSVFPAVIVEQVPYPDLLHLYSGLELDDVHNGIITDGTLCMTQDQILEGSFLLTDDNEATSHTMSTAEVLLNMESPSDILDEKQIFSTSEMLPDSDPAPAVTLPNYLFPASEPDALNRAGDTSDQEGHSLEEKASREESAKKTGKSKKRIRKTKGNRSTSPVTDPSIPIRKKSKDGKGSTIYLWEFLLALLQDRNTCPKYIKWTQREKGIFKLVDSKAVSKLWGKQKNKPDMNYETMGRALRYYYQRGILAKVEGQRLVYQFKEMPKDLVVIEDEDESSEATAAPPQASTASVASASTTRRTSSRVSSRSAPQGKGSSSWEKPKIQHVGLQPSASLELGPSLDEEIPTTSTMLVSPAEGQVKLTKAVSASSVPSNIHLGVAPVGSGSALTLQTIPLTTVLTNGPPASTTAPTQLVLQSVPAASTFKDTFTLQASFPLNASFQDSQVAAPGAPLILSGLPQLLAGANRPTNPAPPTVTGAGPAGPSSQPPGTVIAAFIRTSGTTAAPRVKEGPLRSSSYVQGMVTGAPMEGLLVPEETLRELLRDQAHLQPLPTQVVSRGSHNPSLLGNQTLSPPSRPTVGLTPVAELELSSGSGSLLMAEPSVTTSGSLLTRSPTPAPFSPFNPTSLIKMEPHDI
Sequence of ELF1 (P32519 whole entry): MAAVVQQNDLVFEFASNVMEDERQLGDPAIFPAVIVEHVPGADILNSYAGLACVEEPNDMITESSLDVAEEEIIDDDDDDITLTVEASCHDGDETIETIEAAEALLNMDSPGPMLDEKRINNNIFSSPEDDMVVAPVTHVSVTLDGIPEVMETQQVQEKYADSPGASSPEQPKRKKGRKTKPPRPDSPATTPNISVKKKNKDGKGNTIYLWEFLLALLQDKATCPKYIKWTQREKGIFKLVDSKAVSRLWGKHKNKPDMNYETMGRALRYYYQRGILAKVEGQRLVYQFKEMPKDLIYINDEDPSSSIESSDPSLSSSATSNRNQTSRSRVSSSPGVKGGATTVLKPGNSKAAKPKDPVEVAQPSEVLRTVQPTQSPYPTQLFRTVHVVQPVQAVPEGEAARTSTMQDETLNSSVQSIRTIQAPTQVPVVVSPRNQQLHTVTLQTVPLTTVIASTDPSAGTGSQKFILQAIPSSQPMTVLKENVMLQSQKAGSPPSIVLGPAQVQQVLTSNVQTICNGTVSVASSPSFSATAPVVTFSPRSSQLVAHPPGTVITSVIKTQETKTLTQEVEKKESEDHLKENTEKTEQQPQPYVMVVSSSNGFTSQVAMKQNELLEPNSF

GAAGTG: the binding signal in the assay with FLI1 is 1.46 fold enrichment (6-mer frequency, TF over GST control); with ELK1 it was 1.7 fold enrichment (6-mer frequency, TF over GST control); with GABPA, 1.49 fold enrichment (6-mer frequency, TF over GST control); with ERG, 1.87 fold enrichment (6-mer frequency, TF over GST control); with ELF1, 1.52 fold enrichment (6-mer frequency, TF over GST control); in the assay with EHF, 1.71 fold enrichment (6-mer frequency, TF over GST control). The binding signal with SPI1 was 2.8 fold enrichment (6-mer frequency, TF over GST control); with SPIB, 1.61 fold enrichment (6-mer frequency, TF over GST control); with ELK3, 1.75 fold enrichment (6-mer frequency, TF over GST control); with FEV it was 1.88 fold enrichment (6-mer frequency, TF over GST control); with ETV5, 1.73 fold enrichment (6-mer frequency, TF over GST control); with SPIC, 2.01 fold enrichment (6-mer frequency, TF over GST control). The binding signal with ELF4 is 1.6 fold enrichment (6-mer frequency, TF over GST control); with ELK4, 1.32 fold enrichment (6-mer frequency, TF over GST control); with ETV2, 1.65 fold enrichment (6-mer frequency, TF over GST control); with ELF3, 1.65 fold enrichment (6-mer frequency, TF over GST control); with ETV1, 1.86 fold enrichment (6-mer frequency, TF over GST control).

Regarding CAATAG, the binding signal with FLI1 was 1.07 fold enrichment (6-mer frequency, TF over GST control); with ELK1, 1.07 fold enrichment (6-mer frequency, TF over GST control); in the assay with GABPA, 1.22 fold enrichment (6-mer frequency, TF over GST control); with ERG, 1.04 fold enrichment (6-mer frequency, TF over GST control); in the assay with ELF1, 1.07 fold enrichment (6-mer frequency, TF over GST control); with EHF it was 1.13 fold enrichment (6-mer frequency, TF over GST control). Further, the binding signal with SPI1 is 1.04 fold enrichment (6-mer frequency, TF over GST control); with SPIB, 1.08 fold enrichment (6-mer frequency, TF over GST control); in the assay with ELK3 it was 1.13 fold enrichment (6-mer frequency, TF over GST control); with ETV5, 1.11 fold enrichment (6-mer frequency, TF over GST control); with SPIC, 1.07 fold enrichment (6-mer frequency, TF over GST control); with ELF4, 1.09 fold enrichment (6-mer frequency, TF over GST control). The binding signal is 1.15 fold enrichment (6-mer frequency, TF over GST control) with ELK4; 1.01 fold enrichment (6-mer frequency, TF over GST control) with ETV2; 1.2 fold enrichment (6-mer frequency, TF over GST control) with ELF3; 1.02 fold enrichment (6-mer frequency, TF over GST control) in the assay with ETV1.
